# The whole screen tested about 290,000 compounds, of which about 800 (0.28%) were called active.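 The calls were made as follows: active = fall in fluorescence gain of 50% or more versus controls, with final raw signal at or below 3038400; inconclusive = same 50% fall but final raw signal above 3038400; inactive = fall in fluorescence gain under 50%.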 The sample as a whole holds a higher share of actives than the screen did.
# Biological target: CAAX prenyl protease 2 (Saccharomyces cerevisiae (strain ATCC 204508 / S288c)) (UniProt Q03530)
# Test: blockers of Rce1 CaaX peptide cleavage – biochemical, fluorescence, cell-free homogeneous, primary screen (AID 2563)
# Conditions: yeast membranes, quenched prenylated peptide cleavage fluorescence
# Sequence of CAAX prenyl protease 2 (Saccharomyces cerevisiae (strain ATCC 204508 / S288c)) (Q03530 whole entry, looked up): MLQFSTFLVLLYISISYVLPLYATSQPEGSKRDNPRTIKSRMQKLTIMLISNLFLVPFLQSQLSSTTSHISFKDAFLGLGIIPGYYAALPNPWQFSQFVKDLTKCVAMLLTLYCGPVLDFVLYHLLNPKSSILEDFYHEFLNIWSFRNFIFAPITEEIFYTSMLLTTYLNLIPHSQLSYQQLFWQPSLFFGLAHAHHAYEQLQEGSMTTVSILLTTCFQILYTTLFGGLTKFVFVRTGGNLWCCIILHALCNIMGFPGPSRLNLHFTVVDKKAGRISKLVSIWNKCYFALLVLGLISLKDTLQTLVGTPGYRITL
row,Compound,outcome
1,COc1ccc(NC(=O)CSc2nnc(Cc3ccccc3)c(=O)n2N)cc1,inactive
2,Cc1cc(C)c(S(=O)(=O)NCC(c2ccc3c(c2)OCO3)N2CCOCC2)c(C)c1 (stereo not given),inactive
3,COc1ccccc1N(C)S(=O)(=O)c1ccc(Cl)c(C(=O)Nc2ccncc2)c1,inactive
4,Nc1nc(NCC(=O)O)nc(N2CCCCCC2)c1[N+](=O)[O-],inactive
5,COCCNc1nc(N)c([N+](=O)[O-])c(NCCO)n1,inactive
6,COCCNc1nc(N)c([N+](=O)[O-])c(N2CCCCCC2)n1,active
7,O=C(NCC1(N2CCCCC2)CCCCC1)c1ccc(NS(=O)(=O)c2ccc(F)cc2)cc1,inactive
8,COc1ccc2oc(C(=O)N(CC(C)C)C3CCS(=O)(=O)C3)c(C)c2c1 (stereo not given),inactive
9,COc1ccc(S(=O)(=O)N2CCCCCC2)cc1C(=O)N(C)Cc1cccc(OC)c1OC,inactive
10,Cc1noc(C)c1CSCC(=O)Nc1ccc(Br)cc1Cl,inactive
11,COC(C/C=C/C(=O)[C@@H](C)OCc1ccccc1)OC,inactive
12,COC(C[C@@H]1O[C@@H]1C(=O)[C@@H](C)OCc1ccccc1)OC,active
13,COC(C[C@@H]1O[C@@H]1C(=O)[C@H](C)OCc1ccccc1)OC,inactive
14,COc1ccc(/C=N/NC(=O)c2cc(-c3cccc(C)c3)nc3ccccc23)cc1O,inactive
15,CCOC(=O)C1CCN(C(=O)COC(=O)C2CCN(S(=O)(=O)c3ccc4c(c3)OCCO4)CC2)CC1,inactive
16,O=C(c1cc(-c2ccc(Cl)s2)nc2ccccc12)N1CCOCC1,inactive
17,CN(C(=O)COC(=O)c1cc(-c2ccco2)nc2ccccc12)C1CCS(=O)(=O)C1 (stereo not given),inactive
18,Cc1cc(C)c2nc(-c3ccco3)cc(C(=O)O)c2c1,active
19,O=C(Nc1cccc(F)c1)c1cc(-c2ccco2)nc2ccccc12,inactive
20,CC(C)C(=O)NC(=S)Nc1ccccc1F,inactive
21,CC(C)C(=O)Nc1cccc(NC(=S)NC(=O)C(c2ccccc2)c2ccccc2)c1,active
22,CCCCC(=O)NNC(=S)NC(=O)C(c1ccccc1)c1ccccc1,inactive
23,CS(=O)(=O)c1ccc(C(=O)OCC(=O)NNC(=O)COc2ccc(Cl)cc2)cc1,inactive
24,CCC(=O)c1ccc(OCC(=O)OCC(=O)NC2CCCCCC2)cc1,inactive
25,Cc1nc2ccccn2c(=O)c1NC(=O)c1cccs1,inactive

row,Compound,outcome
1,COc1ccccc1C(=O)Nc1ccccc1C(=O)Nc1ccccc1,inactive
2,COc1ccccc1C(=O)NNC(=O)c1ccc(NC(=O)c2ccccc2)cc1,active
3,COc1ccccc1C(=O)Nc1ccc(Nc2ccccc2)cc1,inactive
4,Cc1nc2ccccc2c(=O)n1-c1ccc(F)c(NC(=O)c2cccs2)c1,inactive
5,Cc1cc(C)c(S(=O)(=O)N2CCCC2CNC(=O)c2ccc3c(c2)OCO3)c(C)c1 (stereo not given),inactive
6,COC(=O)N/N=C/c1c[n+]([O-])c2ccccc2[n+]1[O-],inactive
7,NS(=O)(=O)c1cc(C(=O)OCC(=O)NNC(=O)c2ccccc2)ccc1Cl,inactive
8,CCN(CC(=O)Nc1ccccc1C(F)(F)F)C(=O)CSCc1c(C)noc1C,inactive
9,COc1ccc2nc(N3CCN(C(=O)c4ccc([N+](=O)[O-])o4)CC3)sc2c1,inactive
10,CC(=O)c1ccc(S(=O)(=O)Nc2ccc(-c3ccc4nncn4n3)cc2)cc1,inactive
11,COC(=O)C1CCN(C(=O)NC2CC(=O)N(c3ccc4c(c3)OCCO4)C2)CC1 (stereo not given),inactive
12,O=C(CN1CCN(c2ccccn2)CC1)Nc1ccc(Br)cc1,inactive
13,Cc1cc(Br)ccc1NC(=O)c1cnc(N2CCN(c3ccccn3)CC2)c2ccccc12,active
14,Cc1cc(Br)ccc1NC(=O)c1sc2ncn(CC(=O)N3CCN(c4ccccn4)CC3)c(=O)c2c1C,inactive
15,O=C(Nc1ccc(N2CCCCC2)cc1)c1cc(S(=O)(=O)N2CCOCC2)ccc1F,inactive
16,CN1c2ccc(C=O)c3c(C=O)ccc(c23)N(C)C1(C)C,active
17,CCOc1ccc(S(=O)(=O)NCCC(=O)NCC(C)(C)N2CCOCC2)cc1,inactive
18,CC(=O)Nc1ccc(NC(=O)CSc2nnnn2C2CCCCC2)cc1,inactive
19,COc1ccc(Cl)cc1NS(=O)(=O)c1cccc(C(=O)NC2CCC(O)CC2)c1 (stereo not given),inactive
20,Cc1ccc(NC(=O)C2CC(=O)N(c3ccc4c(c3)OCCO4)C2)cc1S(=O)(=O)N1CCCCCC1 (stereo not given),inactive
21,O=C(CCNC(=O)c1ccc(Br)cc1)NCCCc1ccccc1,inactive
22,CN(CC(=O)NNC(=O)CNC(=O)c1ccccc1Cl)S(=O)(=O)c1ccc(Cl)cc1,inactive
23,Cc1ccc(SCc2c(C(=O)N/N=C/C3CC=CCC3)nnn2-c2nonc2N)cc1 (stereo not given),inactive
24,COCc1c(C(=O)N/N=C\c2cccnc2)nnn1-c1nonc1N,inactive
25,COCc1c(C(=O)N/N=C/C2CC=CCC2)nnn1-c1nonc1N (stereo not given),active

# Source: PubChem BioAssay AID2563 (Broad Institute, 2010)
